In PubChem BioAssay (NCI) one finds growth data, which are given here for 12 compounds.

Among the test systems are DU-145 prostate; K-562 leukemia; MALME-3M melanoma; MDA-MB-231 breast; RXF 393 renal; SF-268 CNS; SF-295 CNS; SF-539 CNS; UACC-257 melanoma; M14 melanoma.
Experiment in all cases: NCI-60 one-dose screen, 48 h (100 = growth as untreated, 0 = no growth, -100 = all killed)
What all share (conditions): 10 µM unless noted

About 83,000 compounds went through this panel and 20% of them were active in at least one assay; those are over-represented in the sample as a whole.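 Treatment: one concentration, 48 hours, 96-well format. Scoring: percent growth, with anything below 10 considered active.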 A number with no mark means an inactive call. Calls of active or inactive are those of the source.

In the case of `COc1cc(/C=C2\C(=O)N(CC(O)COc3cc(O)c4c(=O)cc(-c5ccccc5)oc4c3)c3ccccc32)cc(OC)c1O` (stereo not given), the growth in the assay with DU-145 prostate was 85.6%; in the assay on K-562 leukemia, 71.4%; in the assay on MALME-3M melanoma, 99.1%; in the assay with MDA-MB-231 breast, 84.6%; in the assay with RXF 393 renal it was 101%; with SF-268 CNS it was 80%. In addition, the growth was 95.1% with SF-295 CNS, 88.1% in the assay with SF-539 CNS, 110% with UACC-257 melanoma and 88.7% in the assay on M14 melanoma.
As for `COc1cc(/C=C/c2cc(/C=C/c3ccc(O)c(OC)c3)n(-c3ccccc3)c(=O)n2)ccc1O`, the growth with DU-145 prostate was 86.7%; in the assay with K-562 leukemia, 53.9%; in the assay on MALME-3M melanoma it was 90.4%; in the assay with MDA-MB-231 breast, 61.4%; with RXF 393 renal, 68.3%; in the assay with SF-268 CNS, 72.3%. In addition, the growth in the assay with SF-295 CNS was 88%; in the assay with SF-539 CNS, 79.5%; in the assay with UACC-257 melanoma, 88.9%; in the assay with M14 melanoma it was 85.7%.
Consider `Cn1c(=O)c2c(nc(N3CCCC3)n2C)n(C)c1=O`, for which the growth with DU-145 prostate was 105%; in the assay with K-562 leukemia it was 99.2%; in the assay on MALME-3M melanoma, 103%; in the assay on MDA-MB-231 breast, 98.9%; with RXF 393 renal, 104%; with SF-268 CNS, 97.3%. In addition, the growth in the assay with SF-295 CNS was 102%; with SF-539 CNS, 101%; with UACC-257 melanoma, 93.2%; in the assay on M14 melanoma, 92.3%.
For `CCCCC(=O)OC1CCCCC1C` (stereo not given), the growth in the assay with DU-145 prostate was 105%; in the assay with K-562 leukemia, 98.8%; in the assay with MALME-3M melanoma, 94.6%; in the assay with MDA-MB-231 breast, 106%; in the assay with RXF 393 renal it was 93.4%; in the assay on SF-268 CNS, 98.7%. The growth was 97% in the assay on SF-295 CNS, 103% in the assay on SF-539 CNS, 78.5% in the assay on UACC-257 melanoma and 95.4% with M14 melanoma.
With `COc1ccc(NC(=O)c2ccoc2COc2ccccc2)cc1`, the growth with DU-145 prostate is 106%; with K-562 leukemia, 55%; with MALME-3M melanoma, 99.7%; in the assay with MDA-MB-231 breast, 95.7%; in the assay on RXF 393 renal, 93.9%; in the assay with SF-268 CNS it was 97.5%. Further, the growth is 98.3% with SF-295 CNS, 96% in the assay with SF-539 CNS, 99.7% in the assay on UACC-257 melanoma and 92.1% with M14 melanoma.
Regarding `Brc1ccc(Cn2nnnc2-c2ccn(-c3ccccc3)n2)cc1`, the growth with DU-145 prostate is 85.8%; in the assay on K-562 leukemia it was 46.2%; with MALME-3M melanoma, 103%; in the assay on MDA-MB-231 breast, 73.5%; in the assay with RXF 393 renal it was 87.1%; in the assay with SF-268 CNS it was 73.2%. Besides, the growth in the assay with SF-295 CNS was 50.5%; in the assay with SF-539 CNS, 80.8%; in the assay with UACC-257 melanoma, 28.8%; in the assay on M14 melanoma, 83.4%.
On to `Cn1cccc1/C=C1/SC(=S)N(CCc2ccc(O)cc2)C1=O`, for which the growth in the assay with DU-145 prostate is 82.3%; in the assay with K-562 leukemia, 18.6%; in the assay with MALME-3M melanoma, 36.7%; in the assay with MDA-MB-231 breast, 59.1%; in the assay with RXF 393 renal it was 76.6%; in the assay on SF-268 CNS, 74%. The growth is 37.6% in the assay on SF-295 CNS, 43.6% in the assay on SF-539 CNS, 74.1% with UACC-257 melanoma and 19.9% with M14 melanoma.
Regarding `CCCCn1c(-c2ccc(O)cc2)cn2c3c(=O)[nH]c(=O)n(C)c3nc12`, the growth in the assay on DU-145 prostate was 101%; in the assay on K-562 leukemia, 34.3%; in the assay with MALME-3M melanoma it was 90.7%; in the assay with MDA-MB-231 breast it was 66.5%; with RXF 393 renal, 74.9%; in the assay with SF-268 CNS it was 86.3%. Moreover, the growth in the assay on SF-295 CNS is 78.1%; in the assay on SF-539 CNS it was 74.9%; in the assay on UACC-257 melanoma it was 79.1%; in the assay with M14 melanoma it was 54.1%.
For the compound `Cc1oc(-c2ccccc2Cl)cc1C(=O)Nc1ccc(S(N)(=O)=O)cc1`, the growth in the assay with DU-145 prostate was 104%; in the assay on K-562 leukemia, 96.3%; in the assay on MALME-3M melanoma it was 98.6%; with MDA-MB-231 breast, 93.3%; with RXF 393 renal it was 111%; with SF-268 CNS, 104%. In addition, the growth in the assay with SF-295 CNS was 104%; in the assay on SF-539 CNS, 95.4%; in the assay with UACC-257 melanoma, 95%; in the assay on M14 melanoma, 93.8%.
In the case of `Cc1csc(Nc2nc(-c3ccc(Cl)cc3)nc(C(Cl)(Cl)Cl)n2)n1`, the growth with DU-145 prostate was 12.6%; in the assay on K-562 leukemia, 87.2%; in the assay with MALME-3M melanoma it was 99.9%; in the assay on MDA-MB-231 breast it was 79.9%; in the assay on RXF 393 renal, 87.1%; with SF-268 CNS, 90.5%. Also, the growth is 60.8% with SF-295 CNS, 87.2% in the assay with SF-539 CNS, 98.7% with UACC-257 melanoma and 95.9% with M14 melanoma.
On to `CCN1CCN(C(=O)[C@]23CCC(C)(C)C[C@@H]2C2=CC[C@@H]4[C@@]5(C)C/C(=C/c6ccncc6)C(=O)C(C)(C)[C@@H]5CC[C@@]4(C)[C@]2(C)CC3)CC1`, for which the growth in the assay with DU-145 prostate is -16.9% (active); with K-562 leukemia, -13.1% (active); with MALME-3M melanoma, -87.9% (active); with MDA-MB-231 breast it was -59.9% (active); in the assay on RXF 393 renal, -93.3% (active); with SF-268 CNS it was 14.8%. The growth in the assay on SF-295 CNS is -55.9% (active); with SF-539 CNS it was -96.4% (active); with UACC-257 melanoma, -2.01% (active); with M14 melanoma, -76% (active).
`O=C(/C(=C(\C(=O)c1ccccc1)c1ccccc1)c1ccccc1)c1ccccc1`: the growth was 80.1% in the assay with DU-145 prostate; 14.1% in the assay on K-562 leukemia; 77.2% in the assay with MALME-3M melanoma; 66.7% in the assay with MDA-MB-231 breast; 69.5% in the assay on RXF 393 renal; 56.2% with SF-268 CNS. The growth in the assay on SF-295 CNS is 54.7%; with SF-539 CNS, 82.1%; in the assay on UACC-257 melanoma, 68.8%; with M14 melanoma it was 66.3%.
